Inconclusive results are not listed. Calls of active or inactive are those of the source. Calls come from the whole dose curve; as a rule, active = well fitted cell-killing curve with a large enough effect; inconclusive = small, poorly fitted or top-dose-only effect, or effect the other way; inactive = flat fitted curve, though single readings scatter.
Assay: qHTS assay for cell viability of the p53RE-bla HCT-116 cell line (AID 743292); note: nearly all actives have a fitted effect of over 55% in size
Details: p53RE-bla HCT-116 viability, ATP luminescence, 16 h; series mostly up to 95 µM; activity change, negative = cytotoxicity: at the top concentration
From the text: U.S. Tox21 Program National Center for Advancing Translational Sciences [NCATS] NIH Chemical Genomics Center [NCGC] U.S. Environmental Protection Agency [EPA] National Institutes of Environmental Health Sciences [NIEHS] National Toxicology Program [NTP] U.S. Food and Drug Administration [FDA] Tox21 Assay Overview: The CellTiter-Glo Luminescent Cell Viability Assay (Promega, Madison, WI) is a homogeneous method to determine the number of viable cells in culture based on quantitation of the ATP present, which signals the presence of metabolically active cells. This cell viability assay was used to screen environmental chemicals in the CellSensor p53RE-bla HCT-116 cell line (Invitrogen).
Tox21 Assay Protocol Summary: Cell viability after compound treatment was measured using a luciferase-coupled ATP quantitation assay (CellTiter-Glo viability assay, Promega, Madison, WI) in CellSensor p53RE-bla HCT-116 cell line (Invitrogen). Total intracellular ATP content corresponds to the number of metabolically competent cells after compound treatment. The cells were dispensed at 4,000 cells/5 uL/well in 1,536-well white/solid bottom assay plates using a Flying Reagent Dispenser (Aurora Discovery, San Diego, CA). The cells were incubated for 5 h at 37 C, followed by the addition of 23 nL of compounds dissolved in DMSO, positive controls or DMSO only using a pintool work station (Kalypsys, San Diego, CA). The assay plates were incubated for 16 h at 37 C, followed by the addition of 5 uL/well of CellTiter-Glo reagent. After 30 min incubation at room temperature, the luminescence intensity of the plates was measured using a ViewLux plate reader (PerkinElmer, Shelton, CT).
% is set by controls: 0 for no effect and ±100 for the full control effect.

Compound	activity change, negative = cytotoxicity	Potency
O=C(O)CCCCCCCCCCC(=O)O	-4.81% (inactive)	
CC(C)c1ccc2cc(C(C)C)ccc2c1	-3.62% (inactive)	
COc1cc(Cl)c(OC)cc1N	4.54% (inactive)	
C=CC(=O)OCC[N+](C)(C)C	3.38% (inactive)	
O=C(c1ccccc1)c1ccc(O)c(O)c1O	0.435% (inactive)	
O=C(O)c1ccc2c(c1)C(=O)OC2=O	-3.09% (inactive)	
Cc1ccc(C(=O)c2ccccc2)cc1	-3.07% (inactive)	
CCCCCCCCCCCCCCCCCCN	6.64% (inactive)	
Cn1sccc1=O	-0.128% (inactive)	
COCCO		inactive
CCCCOCC(C)OCC(C)O (stereo not given)	-7.09% (inactive)	
CCCCCCCCCCCCCCC(=O)OC	-7.52% (inactive)	
C=C(C)C(=O)OCCC[Si](Cl)(Cl)Cl	-5.26% (inactive)	
CCCCOCCOCCO	4.3% (inactive)	
CCCCCCCCCCCCCCCO	-5.21% (inactive)	
CC1(C)[C@@H](C=C(Cl)Cl)[C@@H]1C(=O)OCc1cccc(Oc2ccccc2)c1	-17.7% (inactive)	
O=c1[nH]sc2ccccc12	-7.28% (inactive)	
CS(C)=O	-0.358% [at 65 mM] (inactive)	
O=C(OCC1CCC2OC2C1)C1CCC2OC2C1 (stereo not given)	-1.94% (inactive)	
CCCCCCCC/C=C\CCCCCCCCCCCCC	1.35% (inactive)	

Compound	activity change, negative = cytotoxicity	Potency
BrC1CCC(Br)C(Br)CCC(Br)C(Br)CCC1Br (stereo not given)	5.05% (inactive)	
O=[N+]([O-])C(CO)(CO)CO	-8.22% (inactive)	
CCCCCCCC[Si](Cl)(Cl)Cl	8.24% (inactive)	
CCCCCCCCCCCCCC(=O)OC	8.64% (inactive)	
C=C[Si](C)(C)O[Si](C)(C)C=C	-1.08% (inactive)	
CCC(O)OCCCOC (stereo not given)	4.45% (inactive)	
CC1(C)C(=O)N(Br)C(=O)N1Cl	3.07% (inactive)	
CCCCCCCCCCCCCCC	7.7% (inactive)	
OCCC(F)(F)C(F)(F)C(F)(F)C(F)(F)C(F)(F)C(F)(F)C(F)(F)C(F)(F)F	6.02% (inactive)	
CCCCCCCCCCCCc1ccccc1	1.26% (inactive)	
CC(COCC(C)OC(=O)c1ccccc1)OC(=O)c1ccccc1 (stereo not given)	-2.62% (inactive)	
CO[Si](OC)(OC)c1ccccc1	-0.409% (inactive)	
CCOC(=O)CC(O)(CC(=O)OCC)C(=O)OCC	6.75% (inactive)	
Cc1ccc(S(=O)(=O)N=C=O)cc1	-7.07% (inactive)	
CCO[Si](CCC#N)(OCC)OCC	-7.36% (inactive)	
CCCC/C=C\CCCCCCCCCC=O	1.49% (inactive)	
CC(C)(C)C(O)/C(=C\c1ccc(Cl)cc1)n1cncn1 (stereo not given)	5.6% (inactive)	
Cc1ccc2c(c1)C(=O)OC2=O	6.3% (inactive)	
Fc1ccc(Br)cc1	-3.11% (inactive)	
C=CCOc1nc(OCC=C)nc(OCC=C)n1	-5.93% (inactive)	

— PubChem BioAssay (NCATS)
